# Results from the antibiotic and cytotoxicity screens of Wong et al. (2023).
# Screen size: about 39,000 compounds; about 500 (1.3%) were called active. Many of the other results were omitted from the sample, so actives are more common in it than they were.
# System: S. aureus RN4220
# Assay: growth inhibition call (relative growth <= 0.2)
# Details: 50 µM
row,Structure (SMILES),growth inhibition call
1,Cc1noc(C)c1NC(=O)Nc1ccc2c(c1)C(=O)N([C@H](C)CO)C[C@@H](C)[C@@H](CN(C)C(=O)Nc1ccc(C(F)(F)F)cc1)O2,inactive
2,C[C@@H]1CN([C@@H](C)CO)C(=O)Cc2cc(NS(=O)(=O)c3ccc(Cl)cc3)ccc2O[C@@H]1CN(C)C(=O)Nc1ccc(C(F)(F)F)cc1,inactive
3,Cc1ccc(S(=O)(=O)Nc2cccc3c2O[C@H](CN(C)S(=O)(=O)c2cn(C)cn2)[C@@H](C)CN([C@H](C)CO)C3=O)cc1,inactive
4,OCc1c[nH]c2ccccc12,inactive
5,O=C1CCCNc2ccc(Cl)cc21,inactive
6,CNC(=O)Cn1c(=O)c2c(OC)c(C)cnc2n(C)c1=O,inactive
7,COc1ccc(S(=O)(=O)N(C)C[C@@H]2OCCCC[C@@H](C)Oc3ccc(NC(=O)Nc4c(C)noc4C)cc3C(=O)N([C@H](C)CO)C[C@H]2C)cc1,inactive
8,CC(C)(O)CC(=O)NCCn1ccc2ncnc(Nc3ccc(Oc4cccc(C(F)(F)F)c4)c(Cl)c3)c21,active
9,C[C@H]1CN([C@@H](C)CO)S(=O)(=O)c2ccc(C#Cc3ccc(F)cc3)cc2O[C@@H]1CN(C)C(=O)CN(C)C,inactive
10,Cc1ccc(S(=O)(=O)N(C)C[C@H]2Oc3ccc(NS(=O)(=O)c4ccccc4)cc3C(=O)N([C@@H](C)CO)C[C@H]2C)cc1,inactive
11,C[C@H]1CNC(=O)O1,inactive
12,C[C@@H]1CN([C@H](C)CO)S(=O)(=O)c2ccc(-c3cccnc3)cc2O[C@@H]1CN(C)C(=O)c1ccc2c(c1)OCO2,inactive
13,C[C@@H]1CN([C@@H](C)CO)C(=O)c2cc(NC(=O)CCC(F)(F)F)ccc2O[C@@H]1CN(C)Cc1ccc(Oc2ccccc2)cc1,inactive
14,N=C(N=C(N)N)Nc1cc(-c2cccs2)n[nH]1,inactive
15,Cc1noc(C)c1NC(=O)N(C)C[C@@H]1Oc2ccc(NS(=O)(=O)c3cn(C)cn3)cc2CC(=O)N([C@H](C)CO)C[C@H]1C,inactive
16,CC1(C)SC2C(N3C(=O)C(c4ccccc4)NC3(C)C)C(=O)N2C1C(=O)[O-].[K+] (centres undefined),active
17,C[C@H]1CN([C@@H](C)CO)C(=O)c2cccc(NC(=O)Nc3cccc4ccccc34)c2O[C@@H]1CN(C)C(=O)Nc1cccc2ccccc12,inactive
18,CCN1CCN(C(=O)N[C@@H](C(=O)N[C@@H]2C(=O)N3[C@@H]2SC(C)(C)[C@@H]3C(=O)O)c2ccccc2)C(=O)C1=O,active
19,CC(C)NC(=O)N(C)C[C@@H]1Oc2ccc(NC(=O)CCCN(C)C)cc2CC(=O)N([C@@H](C)CO)C[C@H]1C,inactive
20,C[C@H]1CN([C@@H](C)CO)C(=O)c2cc(NC(=O)c3ccncc3)ccc2O[C@@H]1CN(C)S(=O)(=O)c1ccc(F)cc1,inactive
21,C[C@@H]1CCCCO[C@H](CN(C)Cc2ccccc2)[C@@H](C)CN([C@@H](C)CO)C(=O)c2cc(NS(=O)(=O)c3ccc(F)cc3)ccc2O1,inactive
22,COc1cccc(NC(=O)N[C@H]2C=C[C@@H](CC(=O)N3CCN(C)CC3)O[C@@H]2CO)c1,inactive
23,O=C(C[C@H]1CC[C@H]2[C@@H](COC[C@@H](O)CN2C(=O)Nc2ccc(Cl)c(Cl)c2)O1)NCc1ccc(Cl)c(Cl)c1,inactive
24,COc1cc(F)c(F)c(Nc2ccc(I)cc2F)c1NS(=O)(=O)C1(C[C@H](O)CO)CC1,active
25,C[C@H](CO)N1C[C@H](C)[C@@H](CN(C)Cc2ccc(C(F)(F)F)cc2)Oc2ccc(NC(=O)Nc3ccc(F)cc3)cc2CC1=O,inactive

row,Structure (SMILES),growth inhibition call
1,COc1ccc(S(=O)(=O)N(C)C[C@H]2Oc3ccc(NS(=O)(=O)c4c(C)noc4C)cc3C(=O)N([C@@H](C)CO)C[C@@H]2C)cc1,inactive
2,O=C(Cn1ccc([N+](=O)[O-])n1)N1CCOCC1,inactive
3,O=C(C[C@H]1CC[C@@H]2[C@H](COC[C@H](O)CN2S(=O)(=O)c2ccc(Cl)cc2)O1)NCC1CCCCC1,active
4,O=S1(=O)C[C@@H]2NC(=S)N[C@@H]2C1,inactive
5,Cc1ccc(C(=O)O)c(=O)n1C,inactive
6,CCOC(=O)[C@H]1CN(C(C)(C)C)C(=O)C1=O,inactive
7,CCC(=O)O[C@H]1[C@H](O[C@@H]2[C@@H](C)[C@H](O[C@H]3C[C@@](C)(OC)[C@@H](O)[C@H](C)O3)[C@@H](C)C(=O)O[C@H](CC)[C@@](C)(O)[C@H](O)[C@@H](C)C(=O)[C@H](C)C[C@@]2(C)O)O[C@H](C)C[C@@H]1N(C)C,inactive
8,C[C@@H]1CN([C@@H](C)CO)C(=O)c2cc(NC(=O)Nc3ccc(F)cc3)ccc2O[C@@H](C)CCCCO[C@@H]1CN(C)C(=O)Cc1ccccc1,inactive
9,CC[C@@H]1OC(=O)[C@H](C)[C@@H](O[C@H]2C[C@@](C)(OC)[C@@H](O)[C@H](C)O2)[C@H](C)[C@@H](O[C@@H]2O[C@H](C)C[C@H](N(C)C)[C@H]2O)[C@](C)(O)C[C@@H](C)/C(=N\OCOCCOC)[C@H](C)[C@@H](O)[C@]1(C)O,active
10,CC(C)(C)[S@@+]([O-])N1Cc2cc(C(=O)NCc3ccc4c(c3)OCO4)nc(-c3ccc(-c4ccc(C#N)cc4)cc3)c2[C@H]1CCO,inactive
11,C[C@H](CO)N1C[C@H](C)[C@H](CN(C)S(=O)(=O)c2ccc(Cl)cc2)Oc2c(NC(=O)C3CCOCC3)cccc2C1=O,inactive
12,O=C(CN1CCOCC1)N/N=C/c1ccc([N+](=O)[O-])o1,active
13,C[C@H](CO)N1C[C@H](C)[C@H](CN(C)S(=O)(=O)c2cn(C)cn2)Oc2c(NS(=O)(=O)c3ccc(F)cc3)cccc2C1=O,inactive
14,C[C@H]1CCCCO[C@@H](CN(C)C(=O)Cc2ccccc2)[C@@H](C)CN([C@@H](C)CO)C(=O)c2cc(NS(=O)(=O)c3ccc(F)cc3)ccc2O1,inactive
15,O=C(C[C@H]1CC[C@@H]2[C@H](COC[C@H](O)CN2C(=O)Nc2ccc(Cl)c(Cl)c2)O1)NCc1ccncc1,inactive
16,N=C(N)c1ccc(OCCCCCOc2ccc(C(=N)N)cc2)cc1.O=S(=O)(O)CCO.O=S(=O)(O)CCO,active
17,Cc1ccccc1-c1cc(N2CCN(C)CC2)ncc1N(C)C(=O)C(C)(C)c1cc(C(F)(F)F)cc(C(F)(F)F)c1,active
18,CN(C)C(=O)CN1CCn2cc(Cn3cncn3)nc2C1,inactive
19,CC(=O)CC(c1ccccc1)c1c(O)c2ccccc2oc1=O (centres undefined),inactive
20,CC(O)C1C(=O)N2C(C(=O)[O-])=C(SC3Cn4cnc[n+]4C3)C(C)C12 (centres undefined),inactive
21,COc1ccc(NC(=O)N(C)C[C@H]2OCCCC[C@@H](C)Oc3ccc(NC(=O)Nc4ccccc4)cc3C(=O)N([C@H](C)CO)C[C@H]2C)cc1,inactive
22,CCS(=O)(=O)N1CC[C@]2(CC1)CN([C@H](CO)c1c2c2ccc(cc2n1C)OC)C(=O)CN1CCOCC1,inactive
23,Cc1noc(C)c1NC(=O)N(C)C[C@H]1OCCCC[C@@H](C)Oc2ccc(NC(=O)NC3CCCCC3)cc2C(=O)N([C@H](C)CO)C[C@@H]1C,inactive
24,COCC(=O)N1C[C@H](C)[C@H](OC)CN(C)C(=O)c2ccc(NC(=O)c3cc(C)on3)cc2OC[C@H]1C,inactive
